Experimental data from PubChem BioAssay (NCI).
“And” between values parts separate entries of the source, which are not always exact repeats. Identical values can stand only once. About 79,000 compounds went through this panel and 15% of them were active in at least one assay; those are over-represented in the sample as a whole. Values without a mark were called inactive. No stated cut-off is given here; in the data, active means growth inhibition above about 70%; inactive means the rest.

test: NCI Yeast Anticancer Drug Screen. Data for the cln2 rad14 strain (AID 165);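 further: 0% = growth equal to vehicle treated cultures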; settings: S. cerevisiae cln2 rad14 strain, stronger effect = higher value; at 50.0 µM unless noted
How it was run: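 Each compound was tested on cln2 rad14 yeast. Inhibition of growth was calculated against vehicle-exposed controls.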

SMILES | growth inhibition
O=c1[nH]c2[nH]c(=S)[nH]c(=O)c2[nH]1 | -11.7%
CC(C)N(C(=O)c1ccccc1O)C(C)C | -7.7%
[N-]=[N+]=NC1(N=[N+]=[N-])C(=O)Nc2ccccc2C1=O (stereo not given) | 3.65%
COc1ccc(N2CC[N+](c3ccc(N(C)C)cc3)=C2C2=[N+](c3ccc(N(C)C)cc3)CCN2c2ccc(OC)cc2)cc1 | -7.6%
O=c1oc(-c2ccccc2CCl)nc2ccccc12 | 15.3%
COC1OC(COC(=O)NCCCCC(=O)C(F)(F)F)C(O)C(O)C1O (stereo not given) | 29.9%
NC(CSCCB(O)O)C(=O)O (stereo not given) | -14.6%
Cc1ccc(C(=O)O)c(/C=C2\Cc3cc(C)cc(C)c3C2=O)c1 | 16.6%
CC(CCO)CCCO (stereo not given) | -13.8%
Cc1ccc2sccc(=O)c2c1 | -12.8%
[O-][N+](=Nc1ccc2c(c1)Cc1ccccc1-2)c1ccc2c(c1)Cc1ccccc1-2 | -19.1%
FC(F)(F)c1ccc2ccc3ccc(Cl)cc3c2c1 | -10.4%
O=C(NO)c1ccccc1 | 21.8%
COC(=O)c1cc(C)n(C)c(=O)c1CN | -22.4%
Cc1nc(-c2ccc(N=Cc3ccc(N4CCC5(CCCCC5)CC4)cc3)cc2)cs1 | 18.6%
Cc1ccc(S(=O)(=O)NC(CCC(=O)N2CCOCC2)C(=O)O)cc1 (stereo not given) | -57.9%
O=C(Oc1ccc(Cl)cc1)c1ccc([N+](=O)[O-])cc1 | 2.7%
O=[N+]([O-])c1ccc(N(CCO)CCO)cc1 | 9.25%
Cn1c([N+](=O)[O-])cnc1CSc1nc(-c2ccccc2)no1 | -1.1%
CCOc1nc(=O)n(C2OC(CO)C(O)C2O)s1 (stereo not given) | -34.1%

SMILES | growth inhibition
O=C(c1ccccc1)C1(c2ccccc2)OC1(C(=O)c1ccccc1)c1ccccc1 (stereo not given) | -7.65%
FC(F)(F)COP1(OCC(F)(F)F)=NP(OCC(F)(F)F)(OCC(F)(F)F)=NP(OCC(F)(F)F)(OCC(F)(F)F)=N1 | -4.55%
O=C(O)c1nc2cn1/C=C\C=NCC1=CN3C=CC=NC3(C(=O)O)N1C2 (stereo not given) | -43.2%
CCC(=O)C(C)=O | -4%
CCN(CC)C(=O)c1cc(OC)c(C(=O)N(CC)CC)cc1OC | -15.2%
O=C(O)c1ccccc1SSc1ccccc1C(=O)O | 4% and -26.9%
CCCCCCCSCC(=O)OCC | 7.2%
CCc1ccc(O)cc1O | 10.7%
CCCCCCCCCCCCCCCCC(C#N)C(=O)O (stereo not given) | -1%
O=C1CCCC/C1=C/C=C/c1ccccc1 | -33.5%
CC1(C)CC(=O)C(/C=N/C(=S)Nc2ccc(S(N)(=O)=O)cc2)=C(O)C1 | -8.55%
CC(=O)OCC(OC(C)=O)C(OC(C)=O)C(OC(C)=O)C(OC(C)=O)C(=O)NC1CCc2ccccc2C1 (stereo not given) | 30.4%
O=c1[nH][nH]c(=O)c2c([N+](=O)[O-])cccc12 | -37.5%
COc1ccccc1OC(=O)c1ccccc1 | -9.1%
Cc1nc(N)c(N)c(=O)[nH]1 | -5.6%
C=CCC(O)CCCCC (stereo not given) | 20.7%
OC1COC(OCc2ccccc2)C(O)C1O (stereo not given) | -18.2% and -46.3%
COc1ccc(-c2cc(=O)c3c(O)c(O)c(OC)cc3o2)cc1O | -8.4%
CCCCC(C(=O)O)N(C)C (stereo not given) | -0.5%
CCCCCCN(CCCCCC)CC(O)c1cc(-c2ccc(Cl)cc2)nc2c(Cl)cccc12 (stereo not given) | -0.35%
